Source: PubChem BioAssay (NCI)
Compounds without any hit were thinned out: in the full panel of roughly 79,000, 15% have a hit. Unmarked numbers belong to inactive results. Active and inactive are the calls of the source. No stated cut-off is given here; in the data, active means growth inhibition above about 70%; inactive means the rest.

Tests used:
[1] = NCI Yeast Anticancer Drug Screen. Data for the rad50 strain (AID 155);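 further: 0% = growth of vehicle-only cultures of the same strain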; details: S. cerevisiae rad50 strain growth inhibition, active compounds read high
How it was run: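 DNA repair mutant yeast, compound exposure, growth read-out; inhibition is taken relative to vehicle.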

[2] = NCI Yeast Anticancer Drug Screen. Data for the mec2-1 strain (AID 157); details: S. cerevisiae mec2-1 strain, active compounds read high
How it was run: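 Cells of the genetically defined mec2-1 yeast strain are incubated with test compound. Inhibition of growth is calculated against vehicle-treated controls.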

[3] = NCI Yeast Anticancer Drug Screen. Data for the sgs1 mgt1 strain (AID 161);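 further: 0% = growth of cultures given vehicle only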; details: S. cerevisiae sgs1 mgt1 strain, active compounds read high
How it was run: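 Inhibition of yeast growth, normalised to vehicle-treated controls, is reported for a strain bearing genetic alterations in DNA damage repair.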

[4] = NCI Yeast Anticancer Drug Screen. Data for the cln2 rad14 strain (AID 165);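 further: 0% = growth equal to vehicle treated cultures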; details: S. cerevisiae cln2 rad14 strain, active compounds read high
How it was run: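 The screen exposed genetically defined yeast (cln2 rad14) to test compounds and scored growth inhibition relative to vehicle-treated controls.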

[5] = NCI Yeast Anticancer Drug Screen. Data for the bub3 strain (AID 167); details: S. cerevisiae bub3 mutant strain, active compounds read high
How it was run: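 In this screen, a yeast mutant lacking normal mitotic checkpoint function is challenged with compound. Relative growth versus vehicle gives the inhibition value.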

[6] = NCI Yeast Anticancer Drug Screen. Data for the mlh1 rad18 strain (AID 175); details: S. cerevisiae mlh1 rad18 strain growth inhibition, active compounds read high
How it was run: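 Compound-treated yeast growth, normalised to vehicle controls. Strain bears defined DNA repair mutations.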

[7] = at 5.0 µM (retest, dose inferred, filed as 0.5)
[8] = at 50.0 µM (retest, dose inferred, filed as 5.0)

Q: Which growth inhibition [1, 7] does the source give for `O=C(O)/C(=C\c1ccc(F)cc1)c1ccccc1` here?
A: Its growth inhibition is -3%.

Q: And the growth inhibition [1, 8]?
A: The growth inhibition was -12%.

Q: And the growth inhibition ([1]; at 50.0 µM)?
A: The growth inhibition was 48%.

Q: And the growth inhibition [2, 7]?
A: The growth inhibition was -18%.

Q: What about the growth inhibition [2, 8] of the same molecule?
A: The growth inhibition was -9%.

Q: And the growth inhibition ([2]; at 50.0 µM)?
A: The growth inhibition was 64.9%.

Q: What about the growth inhibition [3, 7] of the same molecule?
A: The growth inhibition was -4%.

Q: What about the growth inhibition [3, 8] of the same molecule?
A: Its growth inhibition is -16%.

Q: What about the growth inhibition ([3]; at 50.0 µM) of the same molecule?
A: The growth inhibition was 11.9%.

Q: What about the growth inhibition [4, 7] of the same molecule?
A: Its growth inhibition is 29%.

Q: And the growth inhibition [4, 8]?
A: Its growth inhibition is 11%.

Q: And the growth inhibition ([4]; at 50.0 µM)?
A: Its growth inhibition is 38.8%.

Q: What about the growth inhibition [5, 7] of the same molecule?
A: The growth inhibition was 3%.

Q: And the growth inhibition [5, 8]?
A: The growth inhibition was 28%.

Q: And the growth inhibition ([5]; at 50.0 µM)?
A: Its growth inhibition is 70.8% (active).

Q: What about the growth inhibition [6, 7] of the same molecule?
A: Its growth inhibition is -12%.

Q: And the growth inhibition [6, 8]?
A: Its growth inhibition is 9%.

Q: What about the growth inhibition ([6]; at 50.0 µM) of the same molecule?
A: The growth inhibition was 50.2%.

Q: Which results are given for `CCOC(=O)/C(=C/c1ccccn1)C(=O)c1ccccc1`?
A: growth inhibition [1, 7]: 19%; growth inhibition [1, 8]: 85% (active); growth inhibition ([1]; at 50.0 µM): 85.8% (active); growth inhibition [2, 7]: 18%; growth inhibition [2, 8]: 93% (active); growth inhibition ([2]; at 50.0 µM): 85.7% (active); growth inhibition [3, 7]: 17%; growth inhibition [3, 8]: 85% (active); growth inhibition ([3]; at 50.0 µM): 84.8% (active); growth inhibition [4, 7]: 39%; growth inhibition [4, 8]: 85% (active); growth inhibition ([4]; at 50.0 µM): 76.7% (active); growth inhibition [5, 7]: 67%; growth inhibition [5, 8]: 96% (active); growth inhibition ([5]; at 50.0 µM): 88.7% (active); growth inhibition [6, 7]: 53%; growth inhibition [6, 8]: 94% (active); growth inhibition ([6]; at 50.0 µM): 79.6% (active)

Q: Which growth inhibition [1, 7] does the source give for `CC[N+]1=C(/C=C\c2cc(C)c3cccnc3c2O)C(C)(C)c2ccccc21` here?
A: Its growth inhibition is 0%.

Q: And the growth inhibition [1, 8]?
A: The growth inhibition was 98% (active).

Q: What about the growth inhibition ([1]; at 50.0 µM) of the same molecule?
A: The growth inhibition was 53.9%.

Q: And the growth inhibition [2, 7]?
A: Its growth inhibition is -2%.

Q: And the growth inhibition [2, 8]?
A: Its growth inhibition is 98% (active).

Q: And the growth inhibition ([2]; at 50.0 µM)?
A: Its growth inhibition is 48.7%.

Q: And the growth inhibition [3, 7]?
A: Its growth inhibition is -6%.

Q: And the growth inhibition [3, 8]?
A: Its growth inhibition is 98% (active).

Q: What about the growth inhibition ([3]; at 50.0 µM) of the same molecule?
A: The growth inhibition was 48.1%.

Q: And the growth inhibition [4, 7]?
A: Its growth inhibition is -4%.

Q: What about the growth inhibition [4, 8] of the same molecule?
A: Its growth inhibition is 98% (active).

Q: What about the growth inhibition ([4]; at 50.0 µM) of the same molecule?
A: The growth inhibition was 77% (active).

Q: What about the growth inhibition [5, 7] of the same molecule?
A: The growth inhibition was -5%.

Q: What about the growth inhibition [5, 8] of the same molecule?
A: The growth inhibition was 98% (active).

Q: What about the growth inhibition ([5]; at 50.0 µM) of the same molecule?
A: Its growth inhibition is 93.2% (active).

Q: And the growth inhibition [6, 7]?
A: Its growth inhibition is 0%.

Q: What about the growth inhibition [6, 8] of the same molecule?
A: The growth inhibition was 97% (active).

Q: And the growth inhibition ([6]; at 50.0 µM)?
A: Its growth inhibition is 51.7%.

Q: What does the source list for `C=C1CC(C)(COc2ccc3c(C)c(C)c(=O)oc3c2C)OC1=O` (stereo not given)?
A: growth inhibition [1, 7]: 26%; growth inhibition [1, 8]: 82% (active); growth inhibition ([1]; at 50.0 µM): -23.4%; growth inhibition [2, 7]: 16%; growth inhibition [2, 8]: 90% (active); growth inhibition ([2]; at 50.0 µM): -75.4%; growth inhibition [3, 7]: 24%; growth inhibition [3, 8]: 73% (active); growth inhibition ([3]; at 50.0 µM): -10.7%; growth inhibition [4, 7]: 30%; growth inhibition [4, 8]: 64%; growth inhibition ([4]; at 50.0 µM): -23.1%; growth inhibition [5, 7]: 26%; growth inhibition [5, 8]: 86% (active); growth inhibition ([5]; at 50.0 µM): -10.8%; growth inhibition [6, 7]: 29%; growth inhibition [6, 8]: 94% (active); growth inhibition ([6]; at 50.0 µM): -24.7%

Q: Which growth inhibition [1, 7] does the source give for `O=C(O)CCSCc1cc(C(=O)Nc2ccc(/C=C/c3ccc(NC(=O)c4cc(CSCCC(=O)O)c5cccnc5c4O)cc3S(=O)(=O)O)c(S(=O)(=O)O)c2)c(O)c2ncccc12` here?
A: The growth inhibition was 48%.

Q: What about the growth inhibition [1, 8] of the same molecule?
A: Its growth inhibition is 53%.

Q: And the growth inhibition ([1]; at 50.0 µM)?
A: The growth inhibition was 74% (active).

Q: What about the growth inhibition [2, 7] of the same molecule?
A: The growth inhibition was 37%.

Q: And the growth inhibition [2, 8]?
A: Its growth inhibition is 89% (active).

Q: And the growth inhibition ([2]; at 50.0 µM)?
A: Its growth inhibition is 61.6%.

Q: And the growth inhibition [3, 7]?
A: Its growth inhibition is 58%.

Q: And the growth inhibition [3, 8]?
A: Its growth inhibition is 53%.

Q: And the growth inhibition ([3]; at 50.0 µM)?
A: The growth inhibition was 79.1% (active).

Q: What about the growth inhibition [4, 7] of the same molecule?
A: The growth inhibition was 22%.

Q: And the growth inhibition [4, 8]?
A: Its growth inhibition is 74% (active).

Q: What about the growth inhibition ([4]; at 50.0 µM) of the same molecule?
A: The growth inhibition was 45.5%.

Q: And the growth inhibition [5, 7]?
A: Its growth inhibition is 59%.

Q: What about the growth inhibition [5, 8] of the same molecule?
A: The growth inhibition was 96% (active).

Q: What about the growth inhibition ([5]; at 50.0 µM) of the same molecule?
A: The growth inhibition was 78.4% (active).

Q: And the growth inhibition [6, 7]?
A: Its growth inhibition is 52%.

Q: And the growth inhibition [6, 8]?
A: Its growth inhibition is 92% (active).

Q: And the growth inhibition ([6]; at 50.0 µM)?
A: Its growth inhibition is 79.5% (active).
